The values below come from the supplement of paper PMC7156485.

Molecules are shown by their SMILES. A number with no mark means an inactive call.
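Also: TDF is a line of transformed human dermal fibroblasts of mesenchymal origin.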

For the test, the system named is HCC1569. Kind of test: H1.0 immunofluorescence intensity relative to DMSO (% of DMSO); higher = stronger H1.0 induction, active = 140 or more. The settings on record: concentration: 10 µM; 24 h. Summed up:
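For HCC1569 and TDF cells, compounds at 10 µM were applied for 24 h at 37 °C in triplicate in 384-well plates. Cells were fixed in 3.7% formaldehyde, stained for H1.0 and with DAPI, and imaged at ×10 over six fields per well. The endpoint, H1.0 nuclear intensity or cell number, is shown as percent of the plate control using the median of replicates. Positional effects were smoothed for HCC1569 only.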
As to `Cc1cc(C)c(S(=O)(=O)Nc2cccc(C(F)(F)F)c2)c(C)c1`, the H1.0 immunofluorescence intensity was 104.

`CC1(C)CCC(C)(C)c2cc(C(=O)Nc3ccc(C(=O)O)cc3)ccc21`: the H1.0 immunofluorescence intensity is 109.

Turning to `CC(C=CC1=C(C)CCCC1(C)C)=CC=CC(C)=CC(=O)Nc1ccc(O)cc1` [Fenretinide], the H1.0 immunofluorescence intensity was 181 (active).

Regarding `CC(CCC(=O)NCCS(=O)(=O)O)C1CCC2C3C(O)CC4CC(O)CCC4(C)C3CC(O)C12C` (configuration not stated) [Taurocholic acid], the H1.0 immunofluorescence intensity was 111.

With `O=C(O)c1cc(O)ccc1O` [Gentisic acid], the H1.0 immunofluorescence intensity was 93.5.

Regarding `O=C1CC(=O)c2c(Cl)c(Cl)c(Cl)c(Cl)c21` [4,5,6,7-tetrachloro-1H-indene-1,3(2H)-dione], the H1.0 immunofluorescence intensity was 99.1.

On to `CCCCCCCCCCCCCCCCCC(=O)NCC(COP(=O)([O-])OCC[N+](C)(C)C)OC` (racemic) [rac-2-Methoxy-3-octadecanamido-1-propylphosphocholine], for which the H1.0 immunofluorescence intensity was 101.

For the compound `CN(c1ncccc1CNc1nc(Nc2ccc3c(c2)CC(=O)N3)ncc1C(F)(F)F)S(C)(=O)=O`, the H1.0 immunofluorescence intensity is 118.

Take `CS(=O)(=O)c1ccc(C(O)C(COC(=O)CN)NC(=O)C(Cl)Cl)cc1` (configuration not stated) [Thiamphenicol glycinate]: the H1.0 immunofluorescence intensity was 106.

In the case of `CCCCCCC=CC=CCCCCCCCC(=O)O` [9(Z), 11(Z)-octadecadienoic acid], the H1.0 immunofluorescence intensity was 103.

In the case of `CCC1OC(=O)C(C)C(OC2CC(C)(OC)C(O)C(C)O2)C(C)C(OC2OC(C)CC(N(C)C)C2O)C(C)(O)CC(C)C(=NOCOCCOC)C(C)C(O)C1(C)O` (configuration not stated) [Roxithromycin], the H1.0 immunofluorescence intensity was 92.1.

With `Br.Br.N=C(N)SCCc1cnc[nH]1` [Imetit dihydrobromide], the H1.0 immunofluorescence intensity was 80.5.

Turning to `CC(C=CC1=C(C)CCCC1(C)C)=CC=CC(C)=CC(=O)O` [Retinoic acid], the H1.0 immunofluorescence intensity was 120.

Turning to `CCc1[nH]c(-c2ccc(OC)cc2)nc1-c1ccncc1`, the H1.0 immunofluorescence intensity was 120.

On to `CCCCCC(=O)C=CC=CCCCCCCCC(=O)O` [13-Ketooctadecadienoioc acid], for which the H1.0 immunofluorescence intensity is 103.

Turning to `CNc1ncnc2c1ncn2C1OC(CO)C(O)C1O` (configuration not stated) [N6-Methyladenosine], the H1.0 immunofluorescence intensity is 110.

Take `C=CCc1ccccc1OCC(O)CNC(C)C.Cl` (configuration not stated) [Alprenolol hydrochloride]: the H1.0 immunofluorescence intensity was 104.

On to `CC12CCC(=O)C=C1CCC1C2C(=O)CC2(C)C1CCC2(O)C(=O)CO` (configuration not stated) [Cortisone], for which the H1.0 immunofluorescence intensity is 97.

Take `CCCCCC=CCC(O)C=Cc1cccc(CC(O)CCCCO)n1` (configuration not stated): the H1.0 immunofluorescence intensity was 113.

Take `CC(C)(C(=O)O)c1ccc(C(O)CCCN2CCC(C(O)(c3ccccc3)c3ccccc3)CC2)cc1.Cl` (configuration not stated) [Fexofenadine hydrochloride]: the H1.0 immunofluorescence intensity was 90.5.

Turning to `CC12C=CC(=O)C=C1CCC1C3CC(O)C(O)(C(=O)CO)C3(C)CC(O)C12F` (configuration not stated) [Triamcinolone], the H1.0 immunofluorescence intensity is 117.

Take `O=C(CCCN1CCC(O)(c2cccc(C(F)(F)F)c2)CC1)c1ccc(F)cc1` [Trifluperidol]: the H1.0 immunofluorescence intensity is 102.

Take `CC(C)n1cnc2c(NCc3ccccc3)nc(NCCCO)nc21` [Bohemine]: the H1.0 immunofluorescence intensity was 106.

As to `CC(C)(Sc1ccc(CCN(CCCCC2CCCCC2)C(=O)NC2CCCCC2)cc1)C(=O)O`, the H1.0 immunofluorescence intensity is 87.6.

As for `C[N+](C)(C)CCOC(N)=O.[Cl-]` [Carbachol], the H1.0 immunofluorescence intensity is 96.9.

`CN(C)CCCCSC(=N)N.Cl.Cl`: the H1.0 immunofluorescence intensity is 102.

`Cl.N=C(N)c1ccccc1` [Benzamidine hydrochloride]: the H1.0 immunofluorescence intensity was 85.3.

Turning to `CC(N)(COP(=O)(O)O)C(=O)O` (configuration not stated) [2-methyl-O-phosphonoserine], the H1.0 immunofluorescence intensity is 102.

For `O=C(NC(NC(=S)Nc1ccc(F)c([N+](=O)[O-])c1)C(Cl)(Cl)Cl)C(c1ccccc1)c1ccccc1` (configuration not stated), the H1.0 immunofluorescence intensity was 190 (active).

For `Brc1c(Br)c(Br)c2[nH]cnc2c1Br` [4,5,6,7-tetrabromo-1H-benzimidazole], the H1.0 immunofluorescence intensity is 103.

As to `CNCCC(Oc1ccc(C(F)(F)F)cc1)c1ccccc1.Cl` (stereo not drawn) [R-(-)-Fluoxetine hydrochloride], the H1.0 immunofluorescence intensity was 117.

Take `CC(=O)OC1(C(C)=O)CCC2C3CC(C)C4=CC(=O)CCC4(C)C3CCC21C` (configuration not stated) [Medroxyprogesterone 17-Acetate]: the H1.0 immunofluorescence intensity was 89.3.
